Measured values reported in PubChem BioAssay (NCATS).
Results filed as inconclusive are left out. Activity calls are given as the source filed them. Calls come from the whole dose curve; as a rule, active = well fitted curve in the direction sought with a large enough effect; inconclusive = small, poorly fitted or top-dose-only effect, or another doubt; inactive = no such curve, though single readings can be large or run the other way.

Test: qHTS Assay for Identifying Gametocytocidal Compounds (AID 743244);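 note: actives lower the fluorescent signal which means gametocytes are killed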
Conditions: P. falciparum 3D7 stage III-V gametocytes, alamarBlue, 72 h; max response: stronger effect = lower value
Procedure, shortened: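 Compounds are pinned into medium, gametocytes (stage III–V, 3D7, 20,000 cells/well) added, and plates held 72 h at 37 °C in 5% CO2. AlamarBlue follows for 24 h before fluorescence reading.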
% is set by controls: 0 for no effect and ±100 for the full control effect.

SMILES	max response
CC(C)(C)C(=O)OCOC(=O)[C@@H]1N2C(=O)[C@@H](NC(=O)[C@H](N)c3ccccc3)[C@H]2SC1(C)C	0.54% (inactive)
O=C1c2ccccc2S(=O)(=O)N1CCCCN1CCN(c2ncccn2)CC1	-4.4% (inactive)
OCC(O)CS (stereo not drawn)	0.0928% (inactive)
NC(=O)c1ccc([N+](=O)[O-])cc1Cl	-9.98% (inactive)
C[C@@H]1CCC[C@H](C)N1	20.8% (inactive)
NC(N)=NCCN1CCCCCCC1	21% (inactive)
COc1cc(C(=O)NCCCCCC(=O)O)cc(OC)c1OC	4.11% (inactive)
CCN(CC)CC1CCCCN1CC(=O)N1c2ccccc2C(=O)Nc2cccnc21 (stereo not drawn)	3.31% (inactive)
NCc1ccc(S(N)(=O)=O)cc1	-0.707% (inactive)
CC(=O)N[C@@H](Cc1ccc(O)cc1)C(=O)O	-6.61% (inactive)
O=C(Cn1ccnc1[N+](=O)[O-])NCCO	11.8% (inactive)
CN(C(=O)c1c(O)c2ccccc2n(C)c1=O)c1ccccc1	-2.29% (inactive)
CCC(C)(CN(C)C)OC(=O)c1ccccc1 (stereo not drawn)	-2.53% (inactive)
O=C(/C=C/c1ccccc1)OCc1ccccc1	18.6% (inactive)
CN[C@@H]1[C@H](O)[C@H](NC)[C@H]2O[C@@]3(O)C(=O)C[C@@H](C)O[C@H]3O[C@@H]2[C@H]1O	2.93% (inactive)
CN1CCN(C(=O)C2CCCCC2)CC1	11.1% (inactive)
O=S1(=O)OC(c2ccc(O)cc2)(c2ccc(O)cc2)c2ccccc21	21.8% (inactive)
CC(=O)OCC(=O)[C@@]1(O)CC[C@H]2[C@@H]3CCC4=CC(=O)C=C[C@]4(C)[C@@]3(F)[C@@H](O)C[C@@]21C	18.9% (inactive)
